Bioassay records as filed in PubChem BioAssay.
mIDH1 inhibitor = qHTS for Inhibitors of mutant isocitrate dehydrogenase 1 (IDH1): qHTS; Isocitrate dehydrogenase [NADP] cytoplasmic (Homo sapiens), O75874; hit rate 0.093% among 390,000; IDH1-R132H enzyme, NADPH consumption, diaphorase/resazurin fluorescence; Potency, µM (series often up to 76.6 µM), for the others: at the top dose activity change, negative = inhibition, usual class: inhibitors; AID 602179, 2012; also: potency is read from the fitted curve at half-maximal effect; % is scaled to controls: 0 for no effect and ±100 for the full control effect; nearly all actives have a fitted effect of over 65% in size
Target sequence (O75874 whole entry R132H, stated change not applied): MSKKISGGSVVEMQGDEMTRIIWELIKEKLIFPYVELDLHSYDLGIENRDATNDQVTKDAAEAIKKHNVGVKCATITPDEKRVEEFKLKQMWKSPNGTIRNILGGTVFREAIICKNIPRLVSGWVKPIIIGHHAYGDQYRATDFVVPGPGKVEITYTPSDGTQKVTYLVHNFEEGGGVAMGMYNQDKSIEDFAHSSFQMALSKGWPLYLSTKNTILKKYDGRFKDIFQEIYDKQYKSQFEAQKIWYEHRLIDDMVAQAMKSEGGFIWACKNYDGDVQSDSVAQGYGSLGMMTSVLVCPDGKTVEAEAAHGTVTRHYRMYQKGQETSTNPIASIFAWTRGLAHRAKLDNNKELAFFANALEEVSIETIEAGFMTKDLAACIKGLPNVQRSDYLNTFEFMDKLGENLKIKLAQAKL
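IDH1-R132H (0.5 ug/mL dispensed) in pH 7.5 Tris buffer was preincubated 30 min with compound, then given a substrate mix of 0.016 mM NADPH and 2 mM alpha-KG for 80 min at room temperature; remaining NADPH was read by diaphorase/resazurin fluorescence.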
B2AR arrestin = qHTS assay of beta-arrestin-biased ligands of beta2-adrenergic receptor; Beta-2 adrenergic receptor (Homo sapiens), P07550; beta-arrestin recruitment to beta2AR, cell-based reporter; Potency, µM (doses to about 46.1 µM), inactives show top-dose activation, usual class: activators; hit rate 0.02% among 330,000; AID 492947, 2010;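 also: potency is read from the fitted curve at half-maximal effect; 0% = DMSO controls and full agonism = EC100 isoproterenol or metaproterenol; nearly all actives have a fitted effect of over 65% in size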
D3 antag = qHTS of D3 Dopamine Receptor Antagonist: qHTS | D(3) dopamine receptor (Homo sapiens), P35462 | D3R cells, DiscoveRx beta-arrestin luminescence, antagonist mode; stronger effect = lower value | max response, negative = inhibition, % | hit rate 2.5% among 360,000 | AID 652054, 2013; in the data active = max response below about -50%; inconclusive = no clear call, values can overlap the other calls; also: % is scaled to controls: 0 for no effect and ±100 for the full control effect
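Cells expressing the human receptor were seeded at 1500 cells/well, incubated overnight at 37 degrees C in 5% CO2, then exposed to library compounds with dopamine controls for 90 minutes at 37 degrees C before luminescent detection.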
Integrin act MD = qHTS for Activators of Integrin-Mediated Alleviation for Muscular Dystrophy; hit rate 0.064% among 350,000; Potency, µM (top dose mostly 38.3 µM), for the others: at the highest dose activation, hits mostly activators; AID 624291, 2012; alpha7betagal myoblasts, beta-gal FDG fluorescence, 48 h;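 also: potency is read from the fitted curve at half-maximal effect; 100% = response of the positive control SU9516; nearly all actives have a fitted effect of over 60% in size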
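Alpha7betagal+/- myoblasts (passage 13) were plated 16-24 hr, then exposed to compounds (1:260 dilution of DMSO stock) for 48 hours at 37C. After MPER lysis, β-galactosidase reporter activity was read as FDG fluorescence (ex 480/em 540) after 30 minutes.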
DRD3 agonist = qHTS of D3 Dopamine Receptor Agonist: qHTS; hit rate 0.58% among 410,000; max activation, %; D(3) dopamine receptor (Homo sapiens), P35462; AID 652048, 2013; D3R DiscoveRx beta-arrestin cells, luminescence, 90 min; in the data active = max activation above about 30%; also: 0% is about no effect
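Agonist-mode cell screen: cells plated at 1500/well and incubated overnight at 37 °C, then exposed to library compounds for 90 min at 37 °C. Detection reagent was added for 30–60 min at room temperature, and luminescence was read.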
The depositor's hits bear a star; u = inconclusive; x = no result shown; ! = not confirmed by another sample; [ ] = dose if it differs, or a comment. The list is not random: actives were taken first. Their share in the collection is about 2.9%. Unless noted, calls follow the shape of the dose curve; as a rule, active = well fitted curve in the direction sought with a large enough effect; inconclusive = small, poorly fitted or top-dose-only effect, or another doubt; inactive = no such curve, though single readings can be large; an effect the other way counts as inactive or inconclusive.

SMILES | mIDH1 inhibitor | B2AR arrestin | D3 antag | Integrin act MD | DRD3 agonist
Cc1ccc(C(=O)Nc2cccc(C(=O)N/N=C/c3ccc(O)cc3)c2)cc1 | -5% | 0% | -17 | -21% | -19
COc1cc(CN2CCC(C(=O)NC(c3ccc(-c4ccccc4)cc3)c3cnccn3)CC2)cc(OC)c1 (configuration not stated) | x | x | -54* | x | -10
CCC(C(=O)NC1CCCCC1)n1nc(C)c2sc3ccccc3c2c1=O (configuration not stated) | -2% | x | x | x | 1
COc1ccc(OCC(=O)NCC(c2ccc(OC)cc2)N2CCCCC2)cc1 (configuration not stated) | -9% | 0% | -62* | 22% | -17
CSc1ccc(CN2CCCC(CO)(Cc3ccccc3)C2)cc1 (configuration not stated) | -2% | 0% | -67* | -15% | -4
CCCCN(CCCC)c1ccc(C(=O)c2ccccc2C(=O)O)c(O)c1 | 0% | 0% | -81* | -14% | -9
O=S(=O)(Nc1cccc(S(=O)(=O)N2CCCCCC2)c1)c1ccccc1 | -15% | -1% | 3 | -27% | 33*
CC1(Oc2cccc(F)c2)CCN(Cc2csc3ccccc23)C1 (configuration not stated) | x | x | -106* | x | -11
O=S(=O)(c1cccs1)N1CCCc2cccc(O)c21 | 26% | 0% | -73* | -11% | -3
COc1ccc(NC(=O)CSc2nc(-c3cccs3)cc(C(F)(F)F)n2)c(OC)c1 | 7% | x | x | x | 24
CC(C)N=c1scc(-c2cccs2)n1/N=C/c1ccc(O)c(O)c1O | -26% | 5% | 49 | -9% | 64*
O=C(CN1C(=O)COc2ccc(S(=O)(=O)N3CCOCC3)cc21)N1CCN(c2cccc(C(F)(F)F)c2)CC1 | -10% | x | x | x | 0
CCC(C)NC(=O)CN1C(=O)c2cccnc2Oc2ccc(C)cc21 (configuration not stated) | 11% | x | x | x | -30
CCC(C)NCCOc1ccc(C)cc1[N+](=O)[O-] (configuration not stated) | 4% | -1% | -60* | 16% | -17
Cc1ccc(-c2nn(-c3ccccc3)c3[nH]c(=O)c(CNCCN(C)C)cc23)cc1 | x | 0% | x | x | x
COc1ccc(Br)cc1/C=N/Nc1cccc(C(=O)O)c1 | -8% | 0% | 10 | 1% | -3
CCCCNc1nnc(SCC(=O)c2c(N)n(CCC)c(=O)[nH]c2=O)s1 | -3% | 0% | 2 | 4µM* | 2
COc1ccccc1C(=O)Nc1ccccc1SC(=O)c1ccccc1OC | 10% | 0% | -57* | -72% | -16
CC(C)c1ccc(S(=O)(=O)c2nnn3c2nc(N2CCCCC2)c2sccc23)cc1 | u | x | x | x | 1
Cc1c(C(=O)N2CCN(S(C)(=O)=O)CC2)oc2ccccc12 | 4% | 0% | -22 | -6% | -3
Cc1c2cnn(CC(=O)NCc3ccc(F)cc3)c(=O)c2c(C)n1Cc1ccccc1Cl | 4% | x | x | x | -9
CC(C)=CCC[C@](C)(O)C1CC[C@]2(C)C1[C@H](O)CC1[C@@]3(C)CC[C@H](O[C@@H]4O[C@H](CO)[C@@H](O)[C@H](O)[C@H]4O[C@@H]4O[C@H](CO)[C@@H](O)[C@H](O)[C@H]4O)C(C)(C)C3CC[C@]12C (some centres not stated) | 10% | 0% | -61* | -14% | -19
Oc1c(Br)cc(Cl)cc1C=Nc1ccccc1Br | 6% | -1% | -73* | -17% | -20
Cc1cccc(C2(c3cccc(C)c3)CC2C(=O)Nc2ccc([N+](=O)[O-])cc2O)c1 (configuration not stated) | 33% | -1% | -70* | -63% | -10
Cc1ccccc1CNc1ncnc2c1ncn2[C@@H]1O[C@H](CO)[C@@H](O)[C@H]1O | x | x | x | x | -9
SMILES | mIDH1 inhibitor | B2AR arrestin | D3 antag | Integrin act MD | DRD3 agonist
COC(=O)Nc1ncc(CN2CCC(c3ccccc3)CC2)s1 | 1% | -1% | -54* | -19% | 10
CCOC(=O)c1ccc(NC(=O)CN2CCN(c3ccccc3)CC2)cc1 | 13% | 0% | -3 | 9% | 22
Cc1cccc(-n2cnc3cc(C(=O)NC4CCCCCC4)ccc32)c1 | 0% | x | x | x | -21
COc1ccc(NC(=O)c2oc3ccc(S(=O)(=O)N(C)C4CCCCC4)cc3c2C)cc1Cl | -11% | x | x | x | 7
Brc1ccc(OCc2ccccc2)c(CNCc2ccncc2)c1 | 6% | -1% | -62* | -24% | -40
CC(C)CCn1c(=O)c2sccc2n2c(CCCC(=O)NCc3ccc(F)cc3)nnc12 | -7% | x | x | x | -8
CCc1ccc(OCc2ccc(C(=O)NCc3ccccn3)o2)cc1 | -3% | 0% | -70* | -3% | -5
O=C(Nc1nc2c(s1)CCCC2)c1cc(-c2ccncc2)nc2ccccc12 | 1% | 0% | u | 4% | -28
CC1CCN(c2ccc3c(c2)S(=O)(=O)c2cccc(C(=O)NCc4cccc(F)c4)c2C3=O)CC1 | -8% | -4% | 100 | 0% | 106*
c1ccc(-c2oc3ncnc(NCCCN4CCOCC4)c3c2-c2ccccc2)cc1 | 11% | 0% | -65* | -4% | -2
Brc1cccc(OCCN2CCc3ccccc3C2)c1 | 2% | 0% | -73* | u | 8
CCN(CC)c1cc2c(c3c1ccn3C)C1CCC2C1 (configuration not stated) | x | x | -61* | x | -19
O[C@@H](CNC[C@H](O)[C@H]1CCc2cc(F)ccc2O1)[C@@H]1CCc2cc(F)ccc2O1 | x | x | x | x | -20
Fc1cc(F)nc(NCc2ccccc2)n1 | 0% | 0% | 12 | -10% | 37*
Cc1cc(C)nc(-n2nc(C)cc2NC(=O)c2cccc(S(=O)(=O)N3CCCCC3)c2)n1 | x | 3% | x | x | x
O=c1[nH]cnc2sc3c(c12)CN(Cc1ccccc1)CC3 | -4% | 0% | 10 | 2% | 60*
CC(NCc1ccccc1)C1COc2ccccc2O1 (configuration not stated) | 2% | 0% | -1 | -2% | 5
O=C(Nc1ccccc1)c1nn(-c2ccccc2)c(=O)cc1C(F)(F)F | 2% | 0% | -50* | 8% | 3
O=C(Nc1ccn(CCCNCCN2CCOCC2)c(=O)n1)OCc1ccccc1 | -12% | x | -16 | 8% | -34
CNc1nc(NN)nc(Nc2ccccc2)n1 | -11% | 0% | -20 | 7% | -5
CC(=O)/C(=N\Nc1ccccc1Cl)Sc1nnc(-c2ccccc2)n1-c1ccccc1 | -9% | 0% | 0 | 2% | -8
CCC(C)NCCOCCOc1ccc(C)cc1Br (configuration not stated) | 2% | 0% | -70* | -61% | -13
CSc1ccc2c(c1)C(N1CCN(C)CC1)Cc1ccccc1S2 (configuration not stated) | 6% | 0% | -84* | -51% | -81
